# TDP1 cell CPT – DT40-hTDP1 cell growth loss with CPT. chicken DT40 Tdp1-/-;hTDP1 cells + 20 nM CPT, ATP luminescence, 48 h. Potency, µM (series often up to 46.2 µM), for inactives: at the top dose activity change, negative = growth inhibition, hits mostly inhibitors. 12% of 420,000 active. AID 686979; also: % is scaled to controls: 0 for no effect and ±100 for the full control effect; nearly all actives have a fitted effect of over 55% in size
#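 Chicken DT40 Tdp1-/- cells stably complemented with human TDP1 were seeded at 400 cells/well in medium containing 20 nM camptothecin, exposed to pin-transferred compounds, and grown at 37 °C for at least 48 hr. Viability was read as ATP luminescence.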
# HT1080NT lethal – kills 2HG-producing HT-1080-NT fibrosarcoma cells; AID 686970; Potency, µM (highest dose often 46.1 µM), for inactives: at the top dose activity, negative = less viability, usual class: cytotoxic; HT-1080-NT fibrosarcoma viability, CellTiter-Glo ATP luminescence, 48 h; 1.6% of 360,000 active;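 also: NT is the 2HG producing partner of a matched IDH1 knockdown line; 0% = DMSO-treated cells and -100% = media-only wells without cells; nearly all actives have a fitted effect of over 55% in size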
#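 Viability of the 2HG-overproducing fibrosarcoma line after 48 hours of compound exposure at 37 degrees C was determined by luminescence with CellTiter-Glo, and concentration-effect curves were then fitted and categorized.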
# TGFb inhibitor – TGF-b pathway inhibition; HepG2 CAGA-GFP TGF-b/SMAD3 reporter, GFP fluorescence, 18 h; TGF-beta stimulated, 500 pg/mL final; Potency, µM (titrated, usually from 46.1 µM), for the others: top-dose activity, negative = inhibition, most hits filed as inhibitors; 1.2% of 410,000 active; AID 588855; also: % is scaled to controls: 0 for no effect and ±100 for the full control effect; nearly all actives have a fitted effect of over 65% in size
#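 Using HEPG2 CAGA-GFP reporter cells at 1000 cells/well, we pinned test compounds, stimulated with recombinant TGF-beta (500 pg/mL final) and measured total well GFP after 18 h.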
# DT40 TDP1 no CPT – qHTS for Inhibitors of human tyrosyl-DNA phosphodiesterase 1 (TDP1): qHTS in cells in absence of CPT; Potency, µM (titrated, usually from 46.2 µM), without a hit: at the top dose activity change, negative = growth inhibition, usual class: inhibitors; DT40 Tdp1-/- hTDP1 cells, no CPT, ATP luminescence, 48 h; AID 686978, 2013; 15% of 420,000 active; also: % is scaled to controls: 0 for no effect and ±100 for the full control effect; nearly all actives have a fitted effect of over 55% in size
#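 Cells were dispensed at 400 per well, compounds added by pin tool, plates incubated ≥48 hr at 37 °C, then CellTiter-Glo added for 30 min at room temperature before luminescence reading. Line: DT40 Tdp1-/- complemented with hTDP1; camptothecin omitted.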
# HepG2 viability – counter-screen for TGF-b inhibitors: cytotoxicity in HepG2 cells. HepG2 CAGA-GFP viability, ATP luminescence, 18 h. Potency, µM (titrated, usually from 46.1 µM), without a hit: at the highest dose activity change, negative = cytotoxicity, hits mostly cytotoxic. 0.76% of 410,000 active. AID 588856
#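 HepG2 CAGA-GFP cells (1000/well, DMEM with 1% FBS) received compound, then TGF-beta at 500 pg/mL final, and were incubated 18 hours at 37 degrees C. Viability was read by CellTiter-Glo luminescence. Media-only wells were set as complete cell-killing and DMSO as no toxicity.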
# HT1080 IDH1KD tx – HT-1080 IDH1 knockdown cell toxicity (counter line). HT-1080 IDH1 knockdown viability, ATP luminescence, 48 h. Potency, µM (top dose mostly 46.1 µM), without a hit: at the top dose activity, negative = toxicity, actives largely listed as cytotoxic. 2% of 360,000 active. AID 686971;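 also: 0% = DMSO wells and -100% = cell-free medium wells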
#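 Cytotoxicity counter-line: IDH1KD HT-1080, 48 h, CellTiter-Glo. Curves classed by r2, magnitude and activity.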
# An asterisk follows results filed as active; ? = inconclusive; · = no result shown. This is a sample that favours compounds with a hit; in the whole collection about 17% have one here. Calls follow the shape of the dose curve; as a rule, active = well fitted curve in the direction sought with a large enough effect; inconclusive = small, poorly fitted or top-dose-only effect, or another doubt; inactive = no such curve, though single readings can be large; an effect the other way counts as inactive or inconclusive. Potency is read from the fitted curve at half-maximal effect.
SMILES,TDP1 cell CPT,HT1080NT lethal,TGFb inhibitor,DT40 TDP1 no CPT,HepG2 viability,HT1080 IDH1KD tx
COc1ccc(-c2cn3c(n2)sc2cc(C(=O)NCc4ccccc4OC)ccc23)cc1,-8%,·,-16%,?,-16%,·
O=C(Oc1ccccc1)c1ccc2c(c1)C(=O)N(Cc1ccncc1)C2=O,-11%,30%,-8%,?,-32%,17%
O=C(CN1C(=O)NC2(CCCC2)C1=O)N1CCN(c2cccc(C(F)(F)F)c2)CC1,?,-1%,-16%,21µM*,-9%,-5%
Cc1cccc(C(=O)OCC(=O)NC23CC4CC(CC(C4)C2)C3)c1O,9.2µM*,-3%,-5%,18µM*,-17%,-17%
c1ccc(-c2nc3ccccc3[nH]2)nc1,?,-11%,-13%,16µM*,-47%,-21%
CCOC(=O)/C(C#N)=N/Nc1c(C)n(C)n(-c2ccccc2)c1=O,16µM*,-26%,0%,16µM*,-3%,-8%
COc1ccc(/C=N/NC(=O)COc2ccccc2-c2ccccc2)cc1,0.58µM*,2.3µM*,?,0.65µM*,-83%,0.82µM*
COCCNC(=O)CCCn1c(SCC(=O)Nc2cccc(C)c2)nc2c(sc3ccccc32)c1=O,?,·,-27%,?,-7%,·
COCCn1c(=O)c(-c2cn(C)c3ccccc23)nc2cnc(OCc3ccccc3)nc21,-1%,·,·,32%,·,·
Cc1cc([N+](=O)[O-])cnc1Sc1nccn1C,-10%,-3%,-21%,1%,-12%,0%
CCOC(=O)c1sc(NC(=O)c2cc3ccccc3o2)nc1C,0%,1%,8%,-11%,-27%,0%
CCCn1c(C)cc(C(=O)CN2C(=O)c3ccccc3S2(=O)=O)c1C,?,-2%,14%,9.2µM*,-8%,0%
CCN(CCCNC(=O)CN1N=C(c2ccccc2)CCC1=O)c1cccc(C)c1,-13%,·,-5%,-19%,0%,·
COc1cc2ccccc2cc1C(=O)N1CCN(c2ccccn2)CC1,4%,-8%,-11%,-23%,-10%,0%
COc1ccc(OC)c(/C=C/c2ccc3ccccc3n2)c1,?,·,-12%,?,-18%,·
COc1ccc2c(c1)OC(C)(C)C(c1ccccc1)C2c1ccc(OCCN2CCCC2)cc1 (configuration not stated),21µM*,·,·,27µM*,·,·
COc1cccc(N2CCN(C(=S)Nc3ccccc3OC)CC2)c1,19%,14%,16%,-7%,1%,8%
COc1cccc(CNC(=O)c2ccc(NC(=O)N3CCCCc4ccccc43)cc2)c1OC,?,·,-9%,16µM*,2%,·
CC1(C(=O)NS(=O)(=O)c2cccc(C#N)c2)CCN1C(=O)c1ccccc1CCc1ccccc1 (configuration not stated),-17%,-16%,-8%,-4%,4%,-15%
CCCn1c(=O)c(C(=O)Nc2ncccc2O)c(O)c2ccccc21,-15%,6%,-15%,-3%,-27%,12%
CCOc1ccc(-n2cc(-c3ccccc3)c3c(NCc4ccccc4)ncnc32)cc1,?,·,-3%,?,-13%,·
COc1ccc(Cc2ccccc2C(=O)O)cc1,4%,0%,0%,-14%,-2%,11%
COc1ccccc1N1CCN(C(c2cccs2)C(C)NC(=O)c2cccs2)CC1 (configuration not stated),16µM*,0%,1%,12µM*,-3%,1%
Brc1ccc(-c2csc3[n+]2CCCCC3)cc1,-4%,-3%,8%,?,0%,-21%
O=C(Nc1nnc(C(F)(F)F)s1)C1COc2ccccc2O1 (configuration not stated),?,?,?,?,-38%,23µM*
SMILES,TDP1 cell CPT,HT1080NT lethal,TGFb inhibitor,DT40 TDP1 no CPT,HepG2 viability,HT1080 IDH1KD tx
[O-]/C(=C(\C(=S)Nc1cccc2ccccc12)[n+]1ccccc1)c1ccc(Cl)s1,?,-3%,6%,18µM*,20%,-7%
Cc1ccccc1-c1cc2nc(Oc3ccc4c(c3)OCO4)n(C)c(=O)c2s1,12µM*,5%,-10%,?,-2%,0%
Cc1cc(C)c(C)c(S(=O)(=O)NCCCn2ccnc2)c1C,?,?,-10%,?,-24%,?
CCOC(=O)c1cc(S(=O)(=O)N2CCN(c3ccc(C)cc3C)CC2)[nH]n1,9.2µM*,·,?,21µM*,-48%,·
COc1ccc(CNC(=O)C(=O)NCC(c2cccs2)S(=O)(=O)c2ccc(C)cc2)cc1 (configuration not stated),0%,·,-26%,?,-17%,·
COc1cc(Cl)c(C)cc1NC(=O)C1CCCN(c2ncnc3onc(-c4ccc(F)cc4)c23)C1 (configuration not stated),15µM*,·,?,8.2µM*,-6%,·
COc1ccc(NS(=O)(=O)c2ccc3c(c2)n(C)c(=O)n3C)cc1,-29%,-5%,-2%,-9%,3%,0%
NC(=O)CC(NC(=O)c1ccccc1)c1ccc(NCc2ccccc2)c([N+](=O)[O-])c1 (configuration not stated),21µM*,-1%,-23%,23µM*,-7%,-3%
O=C(NCCOc1ccccc1)c1cc(C(=O)NCCOc2ccccc2)cc([N+](=O)[O-])c1,?,0%,?,18µM*,-2%,-18%
CCN(CC)CCCC(C)Nc1cc(/C=C/c2ccccc2Cl)nc2cc(Cl)ccc12 (configuration not stated),0.63µM*,·,2.8µM*,0.89µM*,2.8µM*,·
CCc1ccccc1NC(=O)C1CCCN(S(=O)(=O)c2ccc3c(c2)CC(C)N3C(C)=O)C1 (configuration not stated),-26%,2%,-18%,?,-41%,-4%
CN=c1scc(-c2ccc(F)cc2)n1/N=C/c1ccc(O)c(O)c1,1.2µM*,?,?,0.82µM*,-6%,8.2µM*

# From PubChem
